From PubChem
Only a selection was taken, and hits are over-represented in it overall.
Tb PGK inh: qHTS Assay to Find Inhibitors of Phosphoglycerate Kinase | Phosphoglycerate kinase, glycosomal (Trypanosoma brucei brucei), P07378 | PGK/GAPDH coupled, Kinase-Glo luminescence, 60 min | Potency, µM (series often up to 57.5 µM), inactives show at the top dose activity change, negative = inhibition, most hits filed as inhibitors | 380,000 tested, 0.043% active | AID 602233, 2012; further: potency means the concentration at half of the fitted maximal effect; nearly all actives have a fitted effect of over 60% in size
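Luminescent ATP detection (Kinase-Glo Plus) follows a 60-minute room-temperature incubation, with wells lacking PGK as controls. Buffer: 100 mM TEA (pH 7.6), 5 mM MgCl2, 0.01% Tween-20. Coupling enzyme GAPDH (100 nM final) supplies unstable 1,3-BPG in-well.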
Pin1 inh: qHTS Assay to Find Inhibitors of Pin1. Potency, µM (top dose mostly 115 µM), inactives show top-dose activity, negative = inhibition, actives largely listed as inhibitors. 390,000 tested, 0.009% active. Pin1 FP peptide displacement, HiFluor488, 10 min. Peptidyl-prolyl cis-trans isomerase NIMA-interacting 1 (Homo sapiens), Q13526. AID 504891, 2011; active means well fitted inhibition curve with a large enough effect in the polarisation, with a control signal flat, not every such curve was filed as active; inconclusive means small, poorly fitted or top-dose-only effect, or effect the other way, or a change in a side signal; inactive means no such curve, though single readings can be large or run the other way; the % refers to the polarisation; further: potency means the concentration at half of the fitted maximal effect
PI4K2A inh: qHTS for small molecular inhibitors of PI4K2A; purified PI4K2A, ADP-Glo luminescence, 1 h; active compounds read low; AID 1346378, 2018; Phosphatidylinositol 4-kinase type 2-alpha (Homo sapiens), Q9BTU6; activity change, negative = inhibition, % at 76.9 µM; 420,000 tested, 0.13% active; in the data active means activity change below about -50%; inconclusive means mostly about -30% to -49%;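 further: -100% = wells without enzyme as full effect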
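Compounds are screened against recombinant PI4K2A using PI as substrate and ATP, the latter dispensed at 300 microM. Reactions run one hour at ambient temperature before ADP-Glo detection; full inhibition defined by wells lacking enzyme.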
PI5P4K alpha inh: qHTS for Inhibitors of phosphatidylinositol 5-phosphate 4-kinase (PI5P4K); 330,000 tested, 1.2% active; PI5P4Kalpha enzyme, ADP-Glo luminescence, 60 min; active compounds read low; max response, %; active means max response of -50% or lower; inconclusive means between -30% and -50%; inactive means -30% or higher; further: value at the top dose of about 77 µM
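Compounds were pin-transferred onto PI5P4Kalpha and substrate in HEPES pH 7.4 buffer with EGTA, CHAPS and 5% DMSO. ATP (5 microM final) started the reaction, which ran 60 minutes at room temperature before ADP-Glo detection.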
Tb PFK inh: qHTS Assay to Find Inhibitors of T. brucei phosphofructokinase; T. brucei PFK, ADP-Glo luminescence; Potency, µM (highest dose often 57.5 µM), for inactives: at the highest dose activity, negative = inhibition, hits mostly inhibitors; 330,000 tested, 0.17% active;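 further: potency means the concentration at half of the fitted maximal effect; 0% = uninhibited 1x PFK enzyme wells and -100% = no-enzyme wells; nearly all actives have a fitted effect of over 60% in size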
Target sequence (O15648 whole entry, looked up): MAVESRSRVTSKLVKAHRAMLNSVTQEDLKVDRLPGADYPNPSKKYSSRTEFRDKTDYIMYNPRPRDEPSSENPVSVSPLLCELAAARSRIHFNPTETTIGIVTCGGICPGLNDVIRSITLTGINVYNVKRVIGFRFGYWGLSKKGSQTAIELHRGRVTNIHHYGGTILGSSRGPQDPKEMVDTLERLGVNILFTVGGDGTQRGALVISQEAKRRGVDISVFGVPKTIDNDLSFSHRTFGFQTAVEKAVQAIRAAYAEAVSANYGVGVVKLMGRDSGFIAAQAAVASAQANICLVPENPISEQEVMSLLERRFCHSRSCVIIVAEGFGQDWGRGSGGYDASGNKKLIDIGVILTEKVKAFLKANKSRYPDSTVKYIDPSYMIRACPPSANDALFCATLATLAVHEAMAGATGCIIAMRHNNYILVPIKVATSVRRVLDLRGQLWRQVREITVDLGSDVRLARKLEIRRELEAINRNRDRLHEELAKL
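Activity is normalized to no-enzyme wells (full inhibition) and 1.25 nM enzyme wells (no inhibition). Reaction: 0.5 mM F6P, 0.1 mM ATP, 45 min RT, ADP-Glo luminescence; concentration-response curves fitted and classed by quality.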
The depositor's hits bear a star. Unless noted, the call rests on the fitted dose curve; in most records, active means well fitted curve in the direction sought with a large enough effect; inconclusive means small, poorly fitted or top-dose-only effect, or another doubt; inactive means no such curve, though single readings can be large; an effect the other way counts as inactive or inconclusive. Unless noted, on the % scale 0 is the no-effect control and ±100 the full control effect.

Results for Cn1cccc1/C=C1\SC(=S)N(NC(=O)c2ccccc2O)C1=O ?
Tb PGK inh: -1%; Pin1 inh: inconclusive; PI4K2A inh: 4; PI5P4K alpha inh: -13; Tb PFK inh: 0%

Results for COC1=C[C@H](C(=O)NCCOC(C)=O)[C@H](C)[C@@H](c2ccccc2)CC1=O ?
PI4K2A inh: 1

What do the screens show for `c1nc(NCC2CCCO2)c2ccc(-c3ccc4c(c3)OCO4)cc2n1` (stereo not drawn)?
Pin1 inh: -13%

Results for O=c1oc2ccccc2c(O)c1/C=C1\C=Nc2ccccc21 ?
Tb PGK inh: 1%; Pin1 inh: 6%; PI4K2A inh: -17; PI5P4K alpha inh: -56*; Tb PFK inh: 2%

How did O=C(Nc1nc(Cc2ccccc2)c(-c2ccccc2)n1Cc1ccccc1)c1ccccc1 do in these assays?
PI4K2A inh: 1

Results for COc1cccc(C(C)=C2SC(=S)NC2=O)c1 ?
Tb PGK inh: -2%; Pin1 inh: -6%; PI4K2A inh: 5; PI5P4K alpha inh: -71*

Results for CC1=Nc2ccc(C)cc2/C1=C/c1c(N)n2nc(CC(=O)N3CCOCC3)sc2nc1=O ?
Tb PGK inh: -7%; Pin1 inh: 10%; PI4K2A inh: 3; PI5P4K alpha inh: -17; Tb PFK inh: 1%

What do the screens show for `Cc1cc(O)c(Sc2ncn[nH]2)cc1NS(=O)(=O)c1ccc(Cl)cc1`?
Tb PGK inh: -2%; Pin1 inh: -6%; PI4K2A inh: -3; PI5P4K alpha inh: 0; Tb PFK inh: -2%

Results for COc1ccc(OC)c(N/C(C)=C/C(=O)c2ccccc2)c1 ?
Tb PGK inh: -5%; Pin1 inh: 0%; PI4K2A inh: -12; PI5P4K alpha inh: -2; Tb PFK inh: 4%

Results for Cc1cc(C(=O)OCC(=O)NC2CCCCC2C)c2ccccc2n1 (stereo not drawn) ?
Tb PGK inh: inactive; Pin1 inh: 4%; PI4K2A inh: -2; PI5P4K alpha inh: -2; Tb PFK inh: 4%

What do the screens show for `COc1cccc(C(=O)NCCCNC(=O)c2cccc(OC)c2)c1`?
Tb PGK inh: -4%; Pin1 inh: 3%; PI4K2A inh: -5; PI5P4K alpha inh: -4; Tb PFK inh: 7%

Results for O=C(O)c1cn(-c2ccccc2)nc1C(=O)O ?
Tb PGK inh: 3%; Pin1 inh: inconclusive; PI4K2A inh: -5; PI5P4K alpha inh: -52*; Tb PFK inh: 12%

Results for O=C1C=CC(=O)N1Cc1ccccc1 ?
Tb PGK inh: 3%; Pin1 inh: 4%; PI4K2A inh: 8; PI5P4K alpha inh: -86*; Tb PFK inh: -12%

Results for O=C1NC(c2ccccc2)(c2ccccc2)C(=O)N1COP(=O)(O)O ?
PI4K2A inh: 2

Results for COc1ccc2nc(-n3c(O)c(C4=c5ccccc5=NC4=O)[nH]c3=S)sc2c1 ?
Tb PGK inh: inconclusive; PI4K2A inh: -12; PI5P4K alpha inh: -67*; Tb PFK inh: 1%

Results for COC(=O)c1cccc(NC(=O)/C=C/c2ccc([N+](=O)[O-])cc2)c1 ?
Tb PGK inh: -1%; Pin1 inh: -5%; PI4K2A inh: 9; PI5P4K alpha inh: -9; Tb PFK inh: 3%

How did O=C(CCN1C(=O)/C(=C/c2cccs2)SC1=S)Nc1ccc(O)cc1 do in these assays?
Tb PGK inh: -4%; Pin1 inh: inconclusive; PI4K2A inh: -3; PI5P4K alpha inh: -6; Tb PFK inh: 3%

What do the screens show for `CCOC(=O)NNc1ccc2nonc2c1[N+](=O)[O-]`?
Tb PGK inh: inconclusive; Pin1 inh: inconclusive; PI4K2A inh: inconclusive; PI5P4K alpha inh: -65*; Tb PFK inh: -1%

What do the screens show for `O=C(Cn1cnnn1)OCC(=O)c1ccc(Cl)s1`?
Tb PGK inh: -20%; Pin1 inh: 2%; PI4K2A inh: -2; PI5P4K alpha inh: -66*; Tb PFK inh: 4%

Results for Nn1c(=S)[nH]c2sc3c(c2c1=O)CCCC3 ?
Tb PGK inh: -6%; Pin1 inh: -4%; PI4K2A inh: -2; PI5P4K alpha inh: -70*

How did Cc1cc(C)c(S(=O)(=O)/N=C2/C=C(Sc3ncn[nH]3)C(=O)c3ccccc32)cc1C do in these assays?
Tb PGK inh: inconclusive; Pin1 inh: 38µM*; PI4K2A inh: -54*; PI5P4K alpha inh: -80*; Tb PFK inh: inconclusive
